We go through 25 molecules from PubChem BioAssay (NCATS).

One assay has as its system CRL-7250. In words: Cytotoxic Profiling of Annotated Libraries Using Quantitative High-Throughput Screening (AID 1296008). Also: potency is read from the fitted curve at half-maximal effect. As to max response: % is scaled to controls: 0 for no effect and ±100 for the full control effect. The settings on record: Five cell lines viability, CellTiter-Glo ATP luminescence, 48-72 h; max response: stronger effect = lower value. The essentials:
(§1)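 Cells exposed to compounds for 48 or 72 hr at 37 degrees Celsius. Viability read as ATP-coupled luminescence with CellTiter-Glo after 10 min at room temperature.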
(In ATP-based viability assays light output follows the ATP content of the culture.)

The next assay has as its system HEK293. The assay is described as above. The settings on record: Five cell lines viability, CellTiter-Glo ATP luminescence, 48-72 h; max response: stronger effect = lower value. The essentials:
as §1

The subject of the next assay is KB-3-1. The assay is described as above. The settings on record: Five cell lines viability, CellTiter-Glo ATP luminescence, 48-72 h; max response: stronger effect = lower value. In short, it runs like this:
as §1

Another assay deals with NIH3T3. Described as above. The settings on record: Five cell lines viability, CellTiter-Glo ATP luminescence, 48-72 h; max response: stronger effect = lower value. The essentials:
as §1

The subject of another assay is HEK293T. Briefly: qHTS assay to identify novel small-molecules to repurpose for Merkel cell carcinoma treatment (AID 1296009). The settings on record: MCC and control cell lines, CellTiter-Glo viability, 72 h; at 44.8 µM (top of the series) unless noted. The essentials:
(§2)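 CellTiter-Glo luminescence after 72 hr compound exposure at 37 degree celsius gave cell viability. Libraries NPC and MIPE were run as 8- and 11-point dose responses; RLUs normalized to DMSO (negative) and no-cell (cytotoxicity) controls.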
(qHTS replaces the single test concentration by a dilution series.)

For assay [1], the system named is HaCat. In words: Cytotoxic Profiling of Annotated Libraries Using Quantitative High-Throughput Screening (AID 1296008). Also: potency is read from the fitted curve at half-maximal effect. As to max response: % is scaled to controls: 0 for no effect and ±100 for the full control effect. The settings on record: Five cell lines viability, CellTiter-Glo ATP luminescence, 48-72 h; max response: stronger effect = lower value. In short, it runs like this:
as §1

Assay [2] concerns HACAT. In words: qHTS assay to identify novel small-molecules to repurpose for Merkel cell carcinoma treatment (AID 1296009). The settings on record: MCC and control cell lines, CellTiter-Glo viability, 72 h; series mostly up to 44.8 µM. The essentials:
as §2

Each structure is given as a SMILES string. Records with an inconclusive call do not appear. A number with no mark means an inactive call. Active and inactive are the calls of the source. Calls follow the shape of the dose curve; as a rule, active = well fitted inhibition curve with a large enough effect; inconclusive = small, poorly fitted or top-dose-only effect; inactive = flat fitted curve, though single readings scatter.
Also: nearly all actives have a fitted effect of over 60% in size.

As to `CC1(C)[C@@H](O)CC[C@]2(C)[C@H]3CC=C4[C@@H]5C[C@](C)(C(=O)O)CC[C@]5(C)CC[C@@]4(C)[C@]3(C)CC[C@@H]12`, the max response with CRL-7250 was -5.83%; with HEK293 it was 2.45%; with KB-3-1, 8.76%; in the assay on NIH3T3 it was 0.034%.
Take `O=C(O)CC(=O)OC[C@H]1O[C@@H](Oc2ccc3c(c2)OC[C@H]2c4cc5c(cc4O[C@@H]32)OCO5)[C@H](O)[C@@H](O)[C@@H]1O`: the max response in the assay on CRL-7250 is -24.1%; in the assay with KB-3-1, -2.44%; in the assay with NIH3T3, -8.59%. Further, in the assay with HEK293, the outcome was inactive. Also, the outcome in the assay on HEK293T is “inactive [at 17.4 µM]”.
With `CC/C=C\CCO[C@@H]1O[C@H](CO[C@@H]2OC[C@H](O)[C@H](O)[C@H]2O)[C@@H](O)[C@H](O)[C@H]1O`, the result in the assay on CRL-7250, in the assay with HEK293, in the assay with KB-3-1 and with HEK293T was inactive. For the same molecule, the max response with NIH3T3 was -20.8%.
Turning to `C=C[C@H]1C(O[C@@H]2O[C@H](CO)[C@@H](O)[C@H](O)[C@H]2O)OC=C2C(=O)N3CCc4c([nH]c5ccccc45)C3CC21` (stereo not given in full), the molecule was called inactive in the assay on CRL-7250, in the assay with HEK293 and in the assay with KB-3-1. The max response with NIH3T3 was 2.27%. Further, the outcome with HEK293T is “inactive [at 17.4 µM]”.
For `C=CC(=O)Nc1cccc(Nc2nc(Nc3ccc(N4CCN(C(C)=O)CC4)cc3OC)ncc2C(F)(F)F)c1`, the Potency with HEK293 was 6.51 µM (active); in the assay with HaCat [1], 2.91 µM (active); in the assay on KB-3-1, 11.6 µM (active).
For the molecule `Cc1noc(-c2ccc(-c3ccc(CC(=O)O)cc3)cc2)c1NC(=O)O[C@H](C)c1ccccc1`, the max response in the assay on HEK293 was -14%; with HaCat [1], -1.06%; with KB-3-1, 0.957%.
For the molecule `Cc1cc(C(=O)Nc2cccc(C(=O)Nc3cccc(C(F)(F)F)c3)c2)on1`, the max response with CRL-7250 was 4.99%; with KB-3-1, -0.787%; in the assay with NIH3T3, -17%. Also, the call in the assay on HaCat [1] was inactive. Besides, in the assay on HACAT [2], the Potency entry is “inactive”.
`COC(=O)C[C@H]1C(C)(C)[C@H](OC(C)=O)C2CC3=C4CC(=O)O[C@@H](c5ccoc5)[C@]4(C)CCC3[C@@]1(C)C2=O` (stereo not given in full): the max response in the assay with CRL-7250 is 3.53%; with HaCat [1], 1.4%; with KB-3-1 it was 4.19%; with NIH3T3 it was -4.77%.
In the case of `CCC(O)(C(=O)OCc1ccccc1NC(=O)CCC(=O)O)C(C)O` (stereo not given), the molecule was classed as inactive with CRL-7250 and in the assay with KB-3-1. Also, the max response was -3.62% in the assay with HaCat [1] and -2.36% in the assay with NIH3T3.
Take `C=C(C)C(=O)O[C@H]1CC2=CC(C/C(C)=C\[C@H]3OC(=O)C(=C)[C@H]13)OC2=O` (stereo not given in full): the Potency in the assay with HEK293 is 4.53 µM (active); in the assay with HaCat [1], 12.8 µM (active). Besides, the max response in the assay on KB-3-1 was -20.7%.
Regarding `COc1ccc([C@@H]2OC[C@H]3[C@@H]2CO[C@@H]3c2ccc(OC3OC(CO)C(O)C(O)C3O)c(OC)c2)cc1OC` (stereo not given in full), the max response with CRL-7250 is -6.62%; in the assay on HaCat [1], -0.266%; with KB-3-1, 8.67%; in the assay with NIH3T3, -7.42%.
As to `COc1cc(O)cc(C)c1C(=O)O[C@@H]1[C@H](O)[C@@H](CO)O[C@H]1n1ccc(=O)[nH]c1=O`, the Potency in the assay on HEK293 is 5.63 µM (active). Also, the figures for the max response in the assay with HaCat [1] and in the assay with KB-3-1 were -4.84% and -16.4%, respectively.
For `CC(C)CCC(=O)CC1c2ccccc2C(=O)N1c1ccc2ccc(Cl)nc2n1` (stereo not given) the same measures were 16.4 µM (active), 3.26% and 2.42%.
As to `CC(=O)SCC(=O)c1ccc(NS(=O)(=O)c2ccc(OCCCN(C)C)cc2)nc1`, the Potency was 7.31 µM (active) with HEK293, 14.6 µM (active) in the assay on HaCat [1] and 8.2 µM (active) with KB-3-1.
Turning to `O=C1NC(=O)C(c2cn(-c3ccccc3)nc2-c2ccc(F)cc2)N1` (stereo not given), the max response in the assay on HEK293 was -6.53%. In the assay with HaCat [1], the Potency was 16.4 µM (active). The molecule was called inactive with KB-3-1.
On to `COc1cccc(C(=O)N2CCN(C(=O)COc3cccc(C)c3)CC2)c1OC`, for which, in the assay on CRL-7250, the molecule was classed as inactive. In addition, the max response with HaCat [1] is -1.12%; with KB-3-1, -10.9%; with NIH3T3, -5.08%.
Turning to `C[C@@H]1O[C@@H](O[C@H]2[C@H](OC(=O)[C@]34CCC(C)(C)C[C@H]3C3=CCC5[C@@]6(C)C[C@H](O)[C@H](O[C@@H]7O[C@H](CO)[C@@H](O)[C@H](O)[C@H]7O)[C@@](C)(CO)C6[C@H](O)C[C@@]5(C)[C@]3(C)C[C@H]4O)OC[C@H](O)[C@@H]2O)[C@H](O)[C@H](O)[C@H]1O[C@@H]1OC[C@@H](O)[C@H](O[C@H]2OC[C@](O)(CO)[C@H]2O)[C@H]1O` (stereo not given in full), the result in the assay on CRL-7250 and in the assay on NIH3T3 was inactive. Moreover, the max response with KB-3-1 was 3.95%.
For the molecule `Cn1nnc(-c2ccc(-c3ccc(N4C[C@H](COP(=O)(O)O)OC4=O)cc3F)cn2)n1`, the Potency with HEK293 was 0.58 µM (active). The max response in the assay with HaCat [1] is 0.171%; in the assay with KB-3-1, -33%.
As to `Cc1ccc(C(=O)Nc2noc3ccccc23)cc1`, in the assay with HEK293, the Potency is 18.4 µM (active). Moreover, in the assay on HaCat [1], the max response is -29.9%. Moreover, the call with KB-3-1 was inactive.
As for `CCC(COC)n1nnc2c(Nc3ccc(OC)cc3C)nc(C)cc21` (stereo not given), the molecule was classed as inactive in the assay with CRL-7250. Moreover, the figures for the max response in the assay on HaCat [1], with KB-3-1 and in the assay on NIH3T3 were -0.414%, 6.85% and 2.01%, respectively.
As to `C=C(C)C(=O)OC1C(OC(C)=O)/C(C=O)=C\CC/C(CO)=C/C2OC(=O)C(=C)C21` (stereo not given), in the assay on HEK293, the Potency was 5.63 µM (active). Further, the figures for the max response with HaCat [1] and in the assay with KB-3-1 were -6.21% and -25.3%, respectively.
For `C=C1C(=O)O[C@H]2C1[C@H](OC(=O)/C(=C/CO)COC(=O)/C(C)=C/CO)CC(=C)[C@@H]1CC(=O)[C@@H](C)[C@@H]12` (stereo not given in full) the same measures were 11.2 µM (active), -52.7% and -3.1%.
On to `CC(C)(C(=O)NCC(F)(F)C(F)(F)F)C(=O)NC1C(=O)Nc2ccccc2-c2ccccc21` (stereo not given), for which the Potency in the assay with HEK293 is 5.8 µM (active); with HaCat [1], 16.4 µM (active); in the assay on KB-3-1, 18.4 µM (active).
Taken in the same sequence, the figures for `CN1CCC(Nc2nc(Nc3ccc(Oc4ccccc4)cc3)c3c(=O)[nH]cc(Br)c3n2)CC1` were 2.31 µM (active), 4.11 µM (active) and 5.8 µM (active).
With `COc1ccc([C@H]2CNC(=O)C2)cc1OC1CCCC1`, the max response in the assay with CRL-7250 was -5.24%; in the assay with HaCat [1] it was -27.2%; with KB-3-1, -2.59%; with NIH3T3, -18.3%.
